Screening data: PubChem, National Center for Advancing Translational Sciences (NCATS)
Hits are enriched below; roughly 2.5% of the tested compounds scored in any of these assays.
Casp7 inh: qHTS Assay for Allosteric/Competitive Inhibitors of Caspase-7; recombinant caspase-7, Ac-DEVD-AFC fluorescence rate; Potency, µM (top dose mostly 57.5 µM), inactives show at the top dose activity change, negative = inhibition, actives largely listed as inhibitors; 0.02% of 75,000 active; AID 889, 2007; active = well fitted inhibition curve with a large enough effect in the main read-out, with a control signal flat, not every such curve was filed as active; inconclusive = small, poorly fitted or top-dose-only effect, or a change in a side signal; also: % of control where 0% means no effect
p53ts 39C kill: qHTS Screen for Compounds that Selectively Target Cancer Cells with p53 Mutations: Cytotoxicity of p53ts Cells at the Nonpermissive Temperature. H1299-p53A138V viability at 39C, ATP luminescence, 24 h. Potency, µM (highest dose often 46.1 µM), without a hit: at the highest dose activity change, negative = cell killing, actives largely listed as cytotoxic. 1.5% of 130,000 active. AID 902, 2007; also: % is scaled to controls: 0 for no effect and ±100 for the full control effect; nearly all actives have a fitted effect of over 55% in size
p53ts 32C kill: qHTS Screen for Compounds that Selectively Target Cancer Cells with p53 Mutations: Cytotoxicity of p53ts Cells at the Permissive Temperature | H1299-p53A138V at 32C, ATP luminescence viability, 24 h | Potency, µM (top dose mostly 46.1 µM), without a hit: at the top dose activity change, negative = cytotoxicity, usual class: cytotoxic | 0.93% of 130,000 active;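 also: 0% = DMSO and -100% = full killing by reference compound; nearly all actives have a fitted effect of over 55% in size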
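ATP-content luminescence (ATPlite) read-out after 24 h compound exposure at 32C in H1299-p53A138V cells (600/well). Tested up to 46 uM. Normalized to DMSO (0%) and 100 uM tamoxifen (100% killing); Hill-fit AC50.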
IkB signaling: IkB Signaling; ABC-DLBCL IkBa-CBG/CBR dual luciferase ratio, 4 h; response scale: scaled: untreated 0%, proteasome inhibitor 100%; Potency, µM (series often up to 57.1 µM), for the others: top-dose IkBa stabilization activation; 0.04% of 110,000 active; AID 445, 2006; active = well fitted curve in the direction sought with a large enough effect in the signal ratio, not every such curve was filed as active; inconclusive = small, poorly fitted or top-dose-only effect, or a change in a side signal; the % refers to the signal ratio;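 also: the direction sought is a rising ratio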
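Luminescence ratio of IκBα-fused green versus native red beetle luciferase in OCI-Ly3 cells, 4 h post-doxycycline with compound; red signal alone, scaled from basal (0%) to zero light (-100%), flagged nonspecific or cytotoxic effects.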
Caspase-1 inhib: qHTS Assay for Allosteric/Competitive Inhibitors of Caspase-1 | P29466 | Caspase-1 enzyme, Ac-WEHD-AFC fluorogenic rate | Potency, µM (highest dose often 57.5 µM), for the others: top-dose activity change, negative = inhibition, hits mostly inhibitors | 0.03% of 75,000 active | AID 900, 2007;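 also: plate controls were vehicle for no effect and no substrate for full effect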
Luciferase inh: qHTS Assay for Inhibitors of Firefly Luciferase. purified firefly luciferase, luminescence, 8 min. Potency, µM (doses to about 57.1 µM), for the others: at the highest dose activity change, negative = inhibition, usual class: inhibitors. 2.2% of 72,000 active. AID 411, 2009; also: % is scaled to controls: 0 for no effect and ±100 for the full control effect; nearly all actives have a fitted effect of over 40% in size
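Luminescence read-out after 8 min at room temperature; enzyme reaction used luciferin plus 10 uM ATP (linear range) in imidazole buffer pH 7.2 with KCl, MgCl2, Tween 20 and BSA. Each sample was run as a titration.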
* marks the source's active call; other numbers are inactive results; ? = inconclusive; . = no result given; [ ] = remark or other dose. Unless noted, calls follow the shape of the dose curve; as a rule, active = well fitted curve in the direction sought with a large enough effect; inconclusive = small, poorly fitted or top-dose-only effect, or another doubt; inactive = no such curve, though single readings can be large; an effect the other way counts as inactive or inconclusive. Potency is read from the fitted curve at half-maximal effect.

SMILES	Casp7 inh	p53ts 39C kill	p53ts 32C kill	IkB signaling	Caspase-1 inhib	Luciferase inh
COc1ccc(NC(=O)Nc2cc(C)ccn2)cc1	0.2%	6.31µM*	7.94µM*	3.5%	0.3%	1.58µM*
COc1cc(C)cc2oc(=O)c(CC(=O)NCCc3ccc(Cl)cc3)c(C)c12	.	12.6µM*	-21.8%	?	.	.
Cc1ccc(N2C(=O)C3C(C2=O)C2C=CC3C23CC3)cc1 (configuration not stated)	0.1%	?	?	1.8%	-2.0%	12.6µM*
O=C(O)[C@H]1CCc2ccc3ccccc3c2[C@H]1c1cccc2ccccc12	-2.2%[11.5 µM]	2.5%[9.22 µM]	10.3%[9.22 µM]	-0.5%[11.4 µM]	-0.6%[11.5 µM]	3.6%[11.4 µM]
COc1ccc(N2CSC3=C(C#N)C(c4ccc(OC)c(OC)c4)CC(=O)N3C2)c(OC)c1 (configuration not stated)	?	19.1%	?	?	?	-26.8%
COc1ccc2nc(NCc3ccccc3)[nH]c2c1	0.0%	?	?	3.3%	1.9%	15.8µM*
CCCCOc1ccccc1C1CC(=O)Nc2cc(C)c(C)cc21 (configuration not stated)	.	10µM*	-16.1%	-0.3%	.	.
Cc1ccccc1Nc1ncnc2c1cnn2-c1ccccc1	2.1%	8.9%	-25.2%	?	3.6%	12.6µM*
CCOc1ccc2nc(N3CCC(C(=O)N4CCN(C(=O)c5ccco5)CC4)CC3)sc2c1	-5.3%	?	?	?	-3.1%	7.94µM*
CCCCCCCCC(=O)NCc1cc(OC)c(O)cc1I	-3.7%	31.6µM*	3.8%	?	2.4%	-1.7%
Cc1cc(C)c(S(=O)(=O)Nc2ccc(-c3ccc(N4CCCCC4)nn3)cc2)c(C)c1	.	7.94µM*	?	?	.	.
COc1cccc2c(=O)c3c(cnn3C)n(C)c12	?	4.8%	6.8%	-0.9%	.	-1.2%
Cc1cccc(S(=O)(=O)c2cn(Cc3ccc(F)cc3)c3cc(N4CCOCC4)c(F)cc3c2=O)c1	.	4.5%	15.3%	?	.	.
Cc1ccc2nc(NCc3ccccc3)[nH]c2c1	.	.	.	.	.	10µM*
Cc1ccc(C(c2ccccc2)c2c(C)[nH]c3ccccc23)s1 (configuration not stated)	.	-17.0%	-5.7%	-2.0%	.	.
CSc1ccc(/C=C/c2nc3ccccc3n2S(=O)(=O)c2cccc(Cl)c2)cc1	.	3.98µM*	3.16µM*	?	.	.
COc1cc(CNc2nc3ccccc3[nH]2)cc(OC)c1OC	-0.9%	6.7%	-0.3%	7.9%	-0.4%	2.0%
COc1ccc(Nc2nc(-c3cccc(Cl)c3)c3c(n2)-c2ccccc2OC3)cc1	.	-3.0%	7.6%	-0.9%	.	.
COc1ccccc1NC(=O)CCNC(=O)Cn1ccc2ccccc2c1=O	1.7%	-1.6%	-16.5%	-0.3%	2.4%	-2.6%
O=C(CCCc1ccccc1)c1ccc2c(c1)OCCO2	.	11.2µM*	7.94µM*	.	.	.
C=CCNc1nc2c(c(=O)[nH]c(=O)n2C)n1Cc1cccc(C)c1	0.6%	7.94µM*	6.31µM*	2.8%	0.8%	3.9%
N#Cc1cccc(-c2nccc(NCc3cccs3)n2)c1	-5.2%	?	-4.0%	-0.4%[11.4 µM]	-7.8%	-0.6%[2.29 µM]
CC(C(=O)NCc1ccccc1)N1C(=O)C2CC=C(Cl)CC2C1=O (configuration not stated)	1.5%	14.4%	9.8%	-5.5%	1.1%	-0.7%
O=C1CC(c2cccs2)Sc2nc3ccccc3n21 (configuration not stated)	-2.9%	-14.3%	-16.4%	?	-1.4%	15.8µM*
COc1ccc(-c2cn3c(n2)CCC3)cc1	-1.2%	-27.3%	-24.9%	0.0%	0.8%	15.8µM*
SMILES	Casp7 inh	p53ts 39C kill	p53ts 32C kill	IkB signaling	Caspase-1 inhib	Luciferase inh
O=C(Cn1c(=O)oc2cc(S(=O)(=O)N3CCCCCC3)ccc21)NC1CCCCC1	-0.7%	-6.0%	6.8%	5.0%	1.0%	4.1%
O=C(Nc1cccc(OC(=O)c2ccco2)c1)c1ccco1	0.9%	1.4%	-5.6%	6.4%	2.7%	-5.5%
O=C(Oc1oc(-c2ccco2)nc1C=Nc1ccccc1)c1ccco1	.	.	.	.	.	-7.1%[25.5 µM]
CCOC(=O)c1cnc(SCC(=O)c2ccccc2)nc1N	-0.4%	-26.9%	-28.4%	4.4%	-0.5%	3.98µM*
Cc1ccccc1C(=O)Nc1ccc(Cl)cn1	-0.1%	-27.4%	-26.3%	?	0.6%	?
CC(C)c1ccc(S(=O)(=O)/N=C2/C=C(Sc3ncn[nH]3)C(=O)c3ccccc32)cc1	.	8.91µM*	.	.	.	.
COc1ccc2[nH]cc(CCNc3nc(-c4ccc(N(C)C)cc4)nc4ccccc34)c2c1	?	12.6µM*	10µM*	-6.5%[11.4 µM]	.	0.631µM*
O=C(NCCCn1ccnc1)c1cc(S(=O)(=O)N2CCOCC2)c(Cl)cc1Cl	3.0%	9.7%	-3.7%	-2.7%	1.8%	1.4%
O=C(OC1CCCCC1)c1ccc(NC(=O)c2ccco2)cc1	-2.2%	-1.6%	3.7%	?	-2.7%	-19.4%
COc1cc(/C=C\C(=O)N2CCC=CC2=O)cc(OC)c1OC	0.0%[25.7 µM]	6.31µM*	6.31µM*	?	-1.5%[25.7 µM]	3.0%[25.5 µM]
CC(=O)/C(=N\Nc1ccccc1)Oc1ccc([N+](=O)[O-])cc1	.	14.1%	-5.5%	.	.	.
CCCSc1ncc(Cl)c(C(=O)N(Cc2ccccc2)c2ccc(OC)cc2)n1	.	-7.8%	6.1%	?	.	.
Cc1cccc(-n2ncc3c(NC(C)C)ncnc32)c1	0.0%	15.8µM*	12.6µM*	?	-1.9%	12.6µM*
O=C(c1ccccc1)c1cc(-c2ccccc2)on1	.	.	.	.	.	1.58µM*
O=P(O)(O)c1ccccc1OCCOCCOc1ccccc1P(=O)(O)O	-2.9%	-6.1%	19.9%	-1.3%	0.7%	1.3%
Cc1cccc(-n2ncc3c(Nc4c(C)cc(C)cc4C)ncnc32)c1	.	-2.4%	11.2%	?	.	.
O=C(Nc1ccc2oc(-c3ccc4ccccc4c3)nc2c1)c1cc(Br)ccc1Cl	.	?	-24.1%	3.4%	.	.
COc1ccc2[nH]c(=O)c(CN(C)C(=O)COc3ccccc3)cc2c1	-1.4%	-2.8%	7.4%	1.3%	1.4%	1.2%
CCCCS(=O)(=O)c1oc(-c2cccs2)nc1S(=O)(=O)c1ccc(F)cc1	.	3.16µM*	20µM*	?	.	.
O=C1CC(N2CCN(S(=O)(=O)c3cccc(C(F)(F)F)c3)CC2)C(=O)N1Cc1ccccc1 (configuration not stated)	-4.7%	-12.9%	12.7%	2.2%	-2.8%	-0.1%
